# Bioassay records as filed in PubChem.
# Most compounds without a hit are left out; they make up all but 1.9% or so of the library.
# EBNA-1 inhibitor – blocks EBNA-1 binding to DNA; 300,000 compounds, 0.34% hits; AID 1950; EBNA-1 DNA binding, fluorescence polarization; inhibition, % at 14.8 µM; in the data active = inhibition above about 28%
# aDG glyco act – increases alpha dystroglycan glycosylation; 360,000 compounds, 0.22% hits; activation, % at 10 µM; AID 624168; Pro5-aDG cells, alpha-DG glycosylation AlphaScreen (IIH6); 0% Pro5, 100% B10-LARGE cell signal;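 active = activation of at least 8% versus controls, or a plate z-score of at least 8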;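 also: Pro5 are CHO cells carrying HIG-tagged alpha-DG that lacks glycosylation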
# NR1D1 modulator – modulators of human Rev-erb alpha DNA binding; P20393; Rev-erbα–FITC-DNA binding, fluorescence polarization, 90 min; activity, % at 10 µM; 370,000 compounds, 0.79% hits; AID 1259318;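 active = activity above about 14%, limit read from the data; passing the limit was not always enough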;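 also: 0% = DMSO wells with 35 nM protein and 100% = DMSO wells with 750 nM protein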
# PG9 binder – small molecules binding HIV-1 gp120 antibody PG9. TR-FRET gp120-PG9 antibody binding. 360,000 compounds, 0.43% hits. AID 624416. inhibition, % at 6.7 µM; in the data active = inhibition above about 8.5%
# p47phox inh – blocks human p47phox regulatory protein of NADPH oxidases; P14598; p47phox/p22phox peptide binding, fluorescence polarization, 2 h; AID 1274; 220,000 compounds, 0.53% hits; inhibition, % at 24.7 µM;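 active = inhibition above about 30%, limit read from the data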;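 also: 0% = p47phox with labelled peptide and 100% = labelled peptide alone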
# Target sequence (P14598 whole entry, looked up): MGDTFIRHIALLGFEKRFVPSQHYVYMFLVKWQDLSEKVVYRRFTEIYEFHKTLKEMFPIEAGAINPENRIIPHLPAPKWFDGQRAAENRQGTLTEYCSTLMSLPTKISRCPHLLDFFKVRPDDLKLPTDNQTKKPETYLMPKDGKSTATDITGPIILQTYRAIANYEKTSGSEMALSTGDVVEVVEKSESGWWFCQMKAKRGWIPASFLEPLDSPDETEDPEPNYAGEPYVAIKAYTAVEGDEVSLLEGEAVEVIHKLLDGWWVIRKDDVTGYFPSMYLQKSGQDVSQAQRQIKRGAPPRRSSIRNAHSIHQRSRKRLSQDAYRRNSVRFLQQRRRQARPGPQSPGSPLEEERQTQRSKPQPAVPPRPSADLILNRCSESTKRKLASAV
# ZTA DNA inh – ZTA (EBV) inhibition in EBNA-1 counter-screen; P03206; ZTA-DNA binding, fluorescence polarization; inhibition, % at 11 µM; 320,000 compounds, 0.15% hits; in the data active = inhibition above about 33%
# * marks the source's active call; other numbers are inactive results; x = no result given; + = active, no number; ! = a repeat was not active.
SMILES,EBNA-1 inhibitor,aDG glyco act,NR1D1 modulator,PG9 binder,p47phox inh,ZTA DNA inh
COC(=O)[C@]12C[C@H](CC(=O)NCCc3ccccc3OC)C(=O)N(CCc3ccc(OC)c(OC)c3)C1=C[C@H](C1CCCC1)O[C@@H]2C,x,x,8,x,x,x
CC(C)C[C@H](NC(C)(C)C(=O)NC1CCCCC1)C(=O)NCCc1c[nH]c2ccccc12,x,x,4,x,x,x
CCOc1ccc2nc(NC(=O)CSCC(=O)Nc3cc(C)on3)sc2c1,19,0,-2,-1,x,-15
CN1CCN(CCCNC(=O)c2ccc(/C=C3\Sc4ccccc4N(Cc4ccc(F)cc4)C3=O)cc2)CC1,x,0,0,1,87*,x
CCOC(=O)c1ccc(N2C(=O)c3n[nH]c(C)c3C2c2ccccn2)cc1 (stereo not given),5,4.6*,2,1,-20,1
C=CCN1C(=O)[C@H](CC(=O)NCc2cccs2)[C@@]2(C(=O)OCC)CCCC=C12,x,x,-4,x,x,x
Cc1cccc(N2CCN(S(=O)(=O)c3cc4c(cc3Cl)NC(=O)CO4)CC2)c1C,-4,0,2,-1,x,-9
COc1ccc(C2=CC(=O)C=CC2=O)cc1,x,x,x,x,58*,x
O=C1NC(=S)S/C1=C\c1coc2ccc(O)cc2c1=O,11,0,-5,0,-60,45*
O=S1(=O)CC2c3ccccc3CN2CN1Cc1ccccc1 (stereo not given),x,x,2,x,x,x
O=C(O)C1=CC(=C(c2ccc(O)c(C(=O)O)c2)c2ccc(O)c(C(=O)O)c2)C=CC1=O,93*,x,x,x,x,111*
c1ccc(CCNc2ncnc3ccccc23)cc1,-1,8.7*,2,1,-5,2
CCN(CC)c1ccc(C=Nc2ccc(N(C)C)cc2)c(O)c1,+,0,7,-59,-96,+
C(=N\Nc1nc(Nc2ccccc2)nc(N2CCCCC2)n1)/c1ccco1,-5,x,-2,-1,135*,3
Cc1ccc(-n2sc3ccccc3c2=O)cc1S(=O)(=O)N1CCCCC1,5,-1,-4,2,85*,2
Cc1ccc(-n2c(SCC(=O)Nc3ccccc3-c3ccccc3)nnc2-c2cnccn2)cc1,x,x,-2,x,x,x
COc1cc(/C=C(/NC(=O)c2ccccc2)C(=O)N2CCN(C)CC2)c([N+](=O)[O-])cc1OC,11,0,2,0,36*,-3
CCOc1ccc(NC(=O)Cn2cncc2-c2ccc([N+](=O)[O-])cc2)cc1,-4,0,-6,2,45*,5
CC(C)(C)NC(=O)COc1ccc(CNn2nnnc2N)cc1,-9,0,-3,2,56*,-3
N#C/C(=C\c1ccc(N2CCOCC2)o1)C(=O)NC1CCCCC1,-4,0,11,-11,-13,-2
c1ccc2sc(NC3=NCN(C4CCCCCC4)CN3)nc2c1,7,4.4*,-3,2,-14,3
COc1ccc(Cn2c(SCc3cc(C)ccc3C)nc3cc(OC)c(OC)cc3c2=N)cc1,-6,-1,3,0,66*,12
O=c1c2ccccc2sn1-c1ccc(S(=O)(=O)N2CCCC2)cc1,5,0,0,1,30*,-18
CCCCNC(=O)CSc1nc2ccsc2c(=O)n1CCCC(=O)NCCc1ccc(S(N)(=O)=O)cc1,5,0,-1,-2,31*,2
Cc1nc2ccccc2c2oc(C(=O)NCc3ccc4c(c3)OCO4)cc12,-5,0,-1,-2,121*,-5
COc1ccc(/C=C/C(=O)NCC(=O)N/N=C/c2cc(Br)ccc2OC)cc1,-2,0,1,-1,101*,9
CC(C)(C)c1ccc(S(=O)(=O)/N=C2\C=C(NS(=O)(=O)c3ccccc3)C(=O)c3ccccc32)cc1,8,0,5,-2,x,12
COc1cccc(OC[C@@H](O)CN2CCC(C(O)(c3ccccc3)c3ccccc3)CC2)c1,x,x,-6,x,x,x
O=C1CCCC(O)=C1N=Nc1ccc(C(=O)O)cc1,-6,0,-11,-4,32*,12
Oc1ccc(Nc2nc3ccccc3nc2Nc2ccc(O)cc2)cc1,-11,-1,x,x,66*,15
